This is one part of a sample in which hits are shown more often than they occur.
Pf Dd2 growth: blocks in vitro growth of P. falciparum Dd2; 120,000 compounds, 4.3% hits; P. falciparum Dd2 growth, SYBR Green, 72 h; Potency, µM (highest dose often 28.9 µM), hits mostly inhibitors; active means well fitted inhibition curve with a large enough effect; further: nearly all actives have a fitted effect of over 65% in size
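Infected erythrocytes (Dd2, 0.3% parasitemia, 2.5% hematocrit final) are added to compound in RPMI-1640/Albumax II medium, grown 72 h at 37C in low oxygen, then lysed with saponin/Triton-X containing SYBR Green and read by fluorescence.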
Large screens that a line does not name were inactive.

c1cc(Cn2ccc3c(N4CCOCC4)nc(-c4cn[nH]c4)cc32)ccn1	none
COc1ccc(C(=O)NCC(=O)N2CCCCCCNC(=O)CC2c2ccccc2)cc1F (configuration not stated)	none
COc1ccc(CNCCC(c2ccc3c(c2)OCO3)c2ccccc2OC)cc1 (configuration not stated)	Pf Dd2 growth 5µM
COc1ccc(NC(=O)c2sc3nc(C)c(C(=O)Nc4ccc(C)cc4C)c(-c4ccc(C)o4)c3c2N)cc1	Pf Dd2 growth 8.9µM
O=C(c1cccs1)c1cn(CCOc2ccc(F)cc2)c2ccccc12	none
CC(C)CC(=O)N1C[C@@H](Oc2ccccc2)C[C@@H]1C(=O)N1CCOCC1	none
COc1ccc(CC(=O)Nc2sc3c(c2C(=O)Nc2c(C)cccc2C)CCCCC3)cc1	none
COc1ccc(NC(=O)Nc2ccc(C)n(CC(=O)N3CCCCCC3)c2=O)cc1	none
COc1ccc(OC)c(NC(=O)C(C)n2c(=O)c(-c3ccccc3NC(C)=O)nc3ccccc32)c1 (configuration not stated)	Pf Dd2 growth 11.2µM
CC1(C)[C@H](Cc2cc(CN3CCOCC3)on2)C[C@@H]1NC(=O)Nc1ccc(F)cc1	none
COC(=O)c1ccc(NC(=O)c2c(NCc3cccc(F)c3)sc3c2CCCC3)cc1	Pf Dd2 growth 13µM
Cc1nonc1OCCNC(=O)[C@H]1CNC[C@@H](C(=O)N2CCOCC2)C1	none
Cc1ccc(-n2nc3n(c2=O)CCN(C(=O)Nc2ccc(Cl)cc2)C3)cc1	none
O=C(Cc1ccc(F)cc1)N1CCN(C2CCN(CCc3ccccc3)C2=O)CC1 (configuration not stated)	none
Cc1noc(C)c1[S+](=O)([O-])N1CCC2(C1)C(=NC1CCCC1)NC(=O)N2c1cccnc1 (configuration not stated)	none
CC(C)C[C@@H]1N[C@H](C(=O)NC2CCC2)Cc2cn(Cc3ccccn3)c3cccc1c23	Pf Dd2 growth 11µM
O=C(NCc1cccc2[nH]ccc12)C1CCCN(C2CCN(C(=O)C3CC3)CC2)C1 (configuration not stated)	none
COc1ccccc1-c1cc(C(=O)N2CCN(c3ncccn3)CC2)nn2cccc12	none
O=C(CN1C(=O)NC(c2ccc(Cl)cc2)C2=C1COC2=O)NCc1ccccc1Cl (configuration not stated)	none
CC(C)(C)c1ccc(C(=O)Nc2onc3c2CCCC3)cc1	Pf Dd2 growth 7.9µM
COCCOC1CCOC2(CCN(C(=O)c3ccc(C)nc3)CC2)C1 (configuration not stated)	none
COc1ccc2cc1Nc1ccc(cc1)C[C@H](NCC1CC1)C(=O)N(C)[C@@H](C(=O)Nc1ccccc1)C2	Pf Dd2 growth 3.98µM
OCCC1CN(c2cc(C(F)(F)F)ccn2)CCN1CC1CCCCC1 (configuration not stated)	Pf Dd2 growth 12.6µM
CCC(=O)N1CCc2cc(Br)cc(S(=O)(=O)N3CCCC(C(=O)Nc4ccc(OC)cc4OC)C3)c21 (configuration not stated)	none
COc1ccc(-c2cc3c(=O)n(CCNC(=O)c4sccc4C)ccn3n2)cc1	none
CNC(=O)[C@@H]1CN(C(=O)c2cccc(C(F)(F)F)c2)C[C@H]1COC	none
O=C(c1ccoc1)N1CCCC(CCc2ccc(F)c(F)c2)C1 (configuration not stated)	none
COc1ccc(C(=O)N2CCC3(CC2)NC(=O)N(Cc2ccccc2)C3=O)cc1OC	none
CN1[C@@H](CCC(=O)Nc2ccccc2)CNC(=O)[C@@H]2[C@H]1CCN2Cc1ccc(C(F)(F)F)cc1	none
COc1ccc(NC(=O)C2=C(C)Nc3nc(SCc4ccc(Cl)cc4)nn3C2c2cccc(OC)c2OC)cc1 (configuration not stated)	none
Cc1cc(C)cc(N2CC(c3nc(-c4cccc(Cl)c4)no3)CC2=O)c1 (configuration not stated)	none
CCn1ccc2cc(S(=O)(=O)N3CCC(C(=O)NCCc4ccccc4)CC3)ccc21	none
COc1ccccc1CNC(=O)Cc1csc2nc(-c3ccccc3)cn12	none
CCn1c2c(c(=O)n1-c1ccccc1)CCN(Cc1cccnc1OC)C2	none
CCCNC(=O)C(NC(=O)c1ccc(OC)cc1)C1CCN(C(=O)c2cccc(F)c2)CC1 (configuration not stated)	none
CCOc1ccccc1NC(=O)N1CCC(N2C(=O)C3(CCCC3)C2c2ccccc2)CC1 (configuration not stated)	Pf Dd2 growth 8.9µM
COC[C@@H]1CN(C(=O)c2nccc3ccccc23)C[C@H]1c1nc(C)no1	none
CO[C@H]1[C@H](NC(=O)c2cc(C)nn2C)c2ccccc2C12CCNCC2	none
Cc1noc(-c2cn(C3CCCN(C(=O)c4ccc5[nH]ccc5c4)C3)nn2)n1 (configuration not stated)	none
NC(=O)c1ccc(CC2CCN(C(=O)C3CCOC3)CC2)cc1 (configuration not stated)	none
COc1ccc(-c2nnc(C[C@@H]3C[C@@H](C(C)C)[C@H](CN4CCN(C)CC4)C=C3C)o2)cc1	none
COCCC1(NS(C)(=O)=O)CCN(C(=O)c2cccc(C#N)c2)CC1	none
CCOc1ccccc1NC(=O)N1CCC(N2CCN(Cc3ccccc3)C(=O)C2=O)CC1	none
Cc1ccc(/C=C/c2onc(C)c2S(=O)(=O)N2CCC(C(=O)Nc3cc(F)ccc3F)CC2)cc1	none
COc1cccc(C(=O)N2CCC3(CC2)N(C2CCCC2)C(=O)CS3=O)c1 (configuration not stated)	none
COc1ccc(NC(=O)Cn2c(=O)n(CC(=O)NCCc3ccccc3)c(=O)c3ccccc32)cc1	none
CCn1ccnc1C1CCCN(C(=O)c2n[nH]c3c2CN(C)CC3)C1 (configuration not stated)	none
COCC(=O)NC[C@@H]1C=C(C)[C@H](Cc2nc3ccc(C(=O)OC)cc3[nH]2)C[C@H]1C(C)C	Pf Dd2 growth 11.2µM
COc1ccc(C(=O)N2CCC3(CC2)CC(O)CCO3)cc1 (configuration not stated)	none
Cc1ccccc1NC(=O)COc1ccc(-c2nnc3n2CCCC3)cc1	Pf Dd2 growth 11µM
COCCNC(=O)[C@H]1C[C@H](Oc2cccnc2)CN1C(=O)Nc1ccc(OC)cc1	none
CNC(=O)c1cc[nH]c1C1CCCN(C(=O)c2cscn2)C1 (configuration not stated)	none
CC(C)NC(=O)C1COC2(CCN(C(=O)c3ccc(F)cc3)CC2)N1C(=O)c1ccccc1 (configuration not stated)	none
Cc1ccccc1CN1C(=O)c2ccccc2S(=O)c2ccc(C(=O)N3CCOCC3)cc21 (configuration not stated)	none
CNC(=O)c1cc[nH]c1C1CCCN(C(=O)c2ccc(OC)nc2)C1 (configuration not stated)	none
CCCN(CCC)CCNC(=O)c1cc2c(-c3ccccc3F)nn(C)c2s1	Pf Dd2 growth 4µM
CO[C@H]1[C@H](NC(=O)c2ccc3n[nH]nc3c2)c2ccccc2C12CCNCC2	none
O=C(Nc1ccc(F)cc1)N1CCC(CCNC(=O)C2(c3ccccc3)CC2)CC1	none
CCOC(=O)N1CCC(NC(=O)c2cn(CC3CCCNC3)nn2)CC1 (configuration not stated)	none
COc1ccc(C(=O)N2CCC(c3nn(C)c(=O)[nH]3)CC2)cc1	none
Cc1cc(CN(C)C(=O)c2cn(Cc3ccccc3Cl)nn2)on1	none
O=C(CC1CCN(S(=O)(=O)c2cccc(F)c2)C1)NCc1ccccc1 (configuration not stated)	none
COc1ccc(C(=O)N2CCC3(CC2)CC(=O)Nc2ccccc2O3)cc1	none
COc1ccc(NC(=O)COc2ccc(-c3nnc4n3CCCC4)cc2)cc1OC	Pf Dd2 growth 8.9µM
COc1ccc(OC(=O)CSc2nnc(-c3ccc(F)cc3)o2)cc1	none
Cc1ccc(-c2cn3c(n2)sc2cc(C(=O)NCCC4=CCCCC4)ccc23)cc1	none

High-throughput results from PubChem.
